Legend:
Details in all cases: Compound Concentration (nM):1000
CDK3 = test system: CDK3
CDK4-cyclinD1 = test system: CDK4-cyclinD1
CDK4-cyclinD3 = test system: CDK4-cyclinD3
CDK4 = test system: CDK4
CDK5 = test system: CDK5
CDK7 = test system: CDK7
CDK8 = test system: CDK8
CDK9 = test system: CDK9
CDKL1 = test system: CDKL1
CDKL2 = test system: CDKL2
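Note: KINOMEscan scanMAX binding as percent activity remaining versus control; lower means stronger binding.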

| SMILES | Percent Control (CDK3) [%] | Percent Control (CDK4-cyclinD1) [%] | Percent Control (CDK4-cyclinD3) [%] | Percent Control (CDK4) [%] | Percent Control (CDK5) [%] | Percent Control (CDK7) [%] | Percent Control (CDK8) [%] | Percent Control (CDK9) [%] | Percent Control (CDKL1) [%] | Percent Control (CDKL2) [%] |
| --- | --- | --- | --- | --- | --- | --- | --- | --- | --- | --- |
| COc1ccccc1-c1cc(/C=C2\C(=O)Nc3ncc(Br)cc32)cc(Br)c1O [GW442130X] | 100 | 88 | 95 | 100 | 99 | 89 | 71 | 97 | 100 | 96 |
| COc1ccc2c(-c3ccnc(Nc4cccc(OC(F)(F)F)c4)n3)cnn2n1 [GW810372X] | 100 | 90 | 74 | 83 | 100 | 61 | 90 | 97 | 77 | 18 |
| CC1=C(C(=O)Nc2ccc3[nH]ncc3c2)C(c2ccc(Cl)c(Cl)c2)CC(=O)N1 (centres unmarked) [GSK299115A] | 100 | 74 | 100 | 80 | 100 | 83 | 47 | 100 | 96 | 80 |
| COc1cc(C)c(N(C)C(=O)CN(C)C)cc1Nc1nc(Nc2cccc(F)c2C(N)=O)c2cc[nH]c2n1 [GSK2219385] | 92 | 89 | 100 | 90 | 100 | 73 | 100 | 100 | 79 | 100 |
| O=C(Nc1n[nH]c2nc(-c3ccc(O)cc3)c(Br)cc12)C1CC1 [SB-725317] | 16 | 2.5 | 4.4 | 100 | 100 | 19 | 100 | 95 | 98 | 60 |
| CC1=C(C(=O)Nc2ccc3[nH]ncc3c2)C(c2ccc3ccccc3c2)CC(=O)N1 (centres unmarked) [GSK270822A] | 99 | 63 | 94 | 94 | 100 | 88 | 71 | 100 | 91 | 93 |
| CCc1ccc(Oc2nccc(-c3c(-c4ccc(F)cc4)ncn3C3CCNCC3)n2)cc1 [SB-242719] | 100 | 94 | 76 | 91 | 100 | 88 | 86 | 100 | 86 | 96 |
| C/C(Nc1ccc(S(N)(=O)=O)cc1)=C1/C(=O)Nc2ccccc21 [GW335962X] | 100 | 29 | 64 | 100 | 100 | 74 | 78 | 100 | 85 | 82 |
| COc1ccc(COc2ccc(Cc3cnc(N)nc3N)cc2OC)cc1 [GW632580X] | 100 | 99 | 93 | 94 | 93 | 100 | 100 | 100 | 82 | 100 |
| NS(=O)(=O)c1ccc(N/N=C2\C(=O)Nc3ccc(Cl)cc32)cc1 [GW280670X] | 100 | 77 | 100 | 100 | 100 | 100 | 100 | 100 | 96 | 78 |
| NS(=O)(=O)c1ccc(N/N=C2\C(=O)Nc3ccc(-c4cnco4)cc32)cc1 [GW276655] | 47 | 29 | 31 | 94 | 81 | 32 | 100 | 93 | 39 | 49 |
| C[C@@H](Oc1cc(-n2cnc3ccc(OC4CCN(C)CC4)cc32)sc1C(N)=O)c1ccccc1Cl [GSK579289A] | 90 | 100 | 69 | 94 | 100 | 70 | 100 | 100 | 53 | 100 |
| CN(C)CCNC(=O)Nc1ccc(N(C)c2ccnc(Nc3ccc(CS(C)(=O)=O)cc3)n2)cc1.Cl [GW830900A] | 100 | 81 | 100 | 97 | 85 | 65 | 75 | 98 | 88 | 28 |
| COc1ccc2cc(-c3c(-c4ccncc4)nc(-c4ccc(S(C)(=O)=O)cc4C)n3C)ccc2c1 [SB-633825] | 100 | 68 | 90 | 91 | 95 | 85 | 78 | 74 | 87 | 100 |
| COc1cc2ncnc(Nc3ccc4c(cnn4Cc4ccccc4)c3)c2cc1OC.Cl [GW282449A] | 100 | 100 | 100 | 100 | 100 | 100 | 100 | 100 | 100 | 95 |
| Cl.O=C(Nc1ccc(Oc2ccc3[nH]c(NC(=O)c4ccccc4)nc3c2)cc1)Nc1cc(C(F)(F)F)ccc1F [GW709042A] | 100 | 92 | 100 | 84 | 100 | 32 | 54 | 81 | 92 | 69 |
| Cl.c1ccc(Cc2nc3ccc(Nc4ncnc5ccccc45)cc3[nH]2)cc1 [GR269666A] | 100 | 93 | 100 | 93 | 100 | 100 | 88 | 100 | 100 | 100 |
| NS(=O)(=O)c1ccc(N/N=C2\C(=O)Nc3ccc(C(=O)NCc4ccncc4)cc32)cc1 [GW300657X] | 66 | 13 | 12 | 84 | 77 | 13 | 75 | 100 | 46 | 99 |
| O=C1Nc2ccc(C(=O)c3ccco3)cc2C1=Cc1cc(Cl)c(O)c(Cl)c1 [GW406108X] | 100 | 78 | 94 | 94 | 89 | 76 | 80 | 100 | 88 | 100 |
| Cl.O=S1CCN(Cc2ccc(-c3ccc4ncnc(Nc5ccc(OCc6ccccc6)c(F)c5)c4c3)o2)CC1 [GW576924A] | 100 | 100 | 100 | 100 | 100 | 100 | 86 | 100 | 100 | 100 |
